Data on 10 compounds can be found in PubChem BioAssay (Tox21).

Structures are written as SMILES. Values joined by “and” are separate entries in the source; they are usually repeats but may differ in a detail not shown here. Equal entries are not always repeated. Unmarked numbers belong to inactive results. Inconclusive results are not listed. Active and inactive are the calls of the source. Unless noted, calls follow the shape of the dose curve; as a rule, active = well fitted curve in the direction sought with a large enough effect in the repeat runs; inconclusive = weak or mixed curves; inactive = no such curve, though single readings can be large; an effect the other way counts as inactive or inconclusive.

The nature of experiment [1]: Caspase-3/7 induction in HepG2 cells by small molecules, qHTS assay (AID 1346978). Also: nearly all actives have a fitted effect of over 15% in size. Also: potency is read from the fitted curve at half-maximal effect. The method in brief: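 Caspase-3/7 induction was measured by Caspase-Glo 3/7 luminescence (30 min, room temperature) after a 17 hr compound exposure of wild-type HepG2 cells seeded at 2,000 per well and pre-incubated 5 hr.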
On the technique in general: qHTS replaces the single test concentration by a dilution series.

A short description of experiment [2]: Caspase-3/7 induction in CHO-K1 cells by small molecules, qHTS assay (AID 1346980). Also: nearly all actives have a fitted effect of over 15% in size. The method in brief:
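Luminescent Caspase-Glo 3/7 read (30min, room temperature) quantified apoptosis induction. Cells were wild-type CHO-K1, treated with compound for 17hr at 37 C and 5% CO2.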

Experiment [3] in a line: Caspase-3/7 induction in HepG2 cells by small molecules, qHTS cell viability counter screen (AID 1346981). Also: nearly all actives have a fitted effect of over 30% in size. Also: potency is read from the fitted curve at half-maximal effect. The method in brief:
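CellTiter-Fluor fluorescence measured viability in the same wells used for Caspase-Glo 3/7. HepG2 (wild type) at 2,000 cells/well were pre-incubated 5 hr, dosed, and given reagent at 16 hr, with 1 hr further at 37C.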

In experiment [4] the target is Nuclear receptor subfamily 1 group I member 2 (Homo sapiens) (UniProt O75469). Nature of the experiment: Human pregnane X receptor (PXR) small molecule agonists, qHTS assay (AID 1346982). Also: nearly all actives have a fitted effect of over 35% in size. Also: potency is read from the fitted curve at half-maximal effect. Put shortly: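 Agonist mode: luminescence from ONE-Glo after 24 h compound exposure at 37C in HepG2 cells carrying hPXR-responsive CYP3A4 luciferase, plated in charcoal-stripped serum medium 5 h beforehand.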
Nuclear receptor subfamily 1 group I member 2 (Homo sapiens), sequence (O75469 whole entry, looked up): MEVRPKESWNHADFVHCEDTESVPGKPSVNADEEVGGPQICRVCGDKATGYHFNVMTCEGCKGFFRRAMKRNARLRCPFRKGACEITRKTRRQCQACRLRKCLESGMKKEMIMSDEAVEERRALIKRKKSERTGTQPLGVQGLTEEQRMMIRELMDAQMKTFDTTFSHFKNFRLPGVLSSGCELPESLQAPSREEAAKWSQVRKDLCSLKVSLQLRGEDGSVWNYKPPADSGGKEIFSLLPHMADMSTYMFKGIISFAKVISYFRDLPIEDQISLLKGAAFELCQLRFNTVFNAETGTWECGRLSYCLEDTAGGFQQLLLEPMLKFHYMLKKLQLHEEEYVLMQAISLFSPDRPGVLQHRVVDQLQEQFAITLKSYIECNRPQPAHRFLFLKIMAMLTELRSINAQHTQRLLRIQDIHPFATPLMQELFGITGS

The target in experiment [5] is Acetylcholinesterase (Homo sapiens) (UniProt P22303). Nature of the experiment: Acetylcholinesterase (AChE) small molecule antagonists: colormetric cell-based qHTS assay (AID 1347395; calls by dose curve; also: nearly all actives have a fitted effect of over 30% in size). Put shortly: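 Neuroblastoma line SH-SY5Y supplied the enzyme; cells were preincubated with compound for 30 min at 37 C and 5% CO2. Acetylthiocholine with DTNB was then added for 90 min at 37 C, and thiocholine was measured by colour.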
Acetylcholinesterase (Homo sapiens), sequence (P22303 whole entry, looked up): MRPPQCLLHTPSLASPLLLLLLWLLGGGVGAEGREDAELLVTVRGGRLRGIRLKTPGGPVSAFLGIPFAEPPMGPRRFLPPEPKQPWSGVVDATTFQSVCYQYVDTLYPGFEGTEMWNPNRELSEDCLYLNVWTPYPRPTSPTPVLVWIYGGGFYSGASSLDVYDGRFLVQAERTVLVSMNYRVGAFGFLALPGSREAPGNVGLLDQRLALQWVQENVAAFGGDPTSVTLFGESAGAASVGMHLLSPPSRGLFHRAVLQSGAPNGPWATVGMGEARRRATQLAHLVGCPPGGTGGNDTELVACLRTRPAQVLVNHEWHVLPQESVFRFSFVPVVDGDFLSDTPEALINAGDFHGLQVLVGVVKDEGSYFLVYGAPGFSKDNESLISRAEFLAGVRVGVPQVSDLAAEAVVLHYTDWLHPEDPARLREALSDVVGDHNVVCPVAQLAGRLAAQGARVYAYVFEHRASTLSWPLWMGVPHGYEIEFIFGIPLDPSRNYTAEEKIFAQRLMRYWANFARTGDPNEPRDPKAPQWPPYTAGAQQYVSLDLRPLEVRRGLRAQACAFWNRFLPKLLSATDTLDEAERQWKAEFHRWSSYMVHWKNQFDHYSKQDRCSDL

Experiment [6] shares this target. Nature of the experiment: Acetylcholinesterase (AChE) small molecule antagonists: enzyme-based qHTS assay (AID 1347397; calls by dose curve; also: nearly all actives have a fitted effect of over 55% in size). The settings on record: Potency: AChE enzyme activity inhibition. The method in brief: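 Colorimetric DTNB readout of acetylthiocholine hydrolysis, 10 min at room temperature, after 30 min room-temperature exposure of 50 mU/mL recombinant human enzyme to compound; DMSO vehicle control.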

The target is the same in experiment [7]. As to the kind of experiment: Acetylcholinesterase (AChE) small molecule antagonists: fluorescence cell-based qHTS assay (AID 1347398; calls by dose curve; also: nearly all actives have a fitted effect of over 50% in size). As to conditions: Potency: AChE activity. The method in brief: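 Cellular AChE activity read as thiocholine from acetylthiocholine hydrolysis, detected by Thiolite Green fluorescence at 490/520 nm after 40 min at room temperature. Compounds were pre-incubated 30 min at 37 C on adherent SH-SY5Y cells.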

For experiment [8] the target is unchanged. Nature of the experiment: Acetylcholinesterase (AChE) small molecule antagonists: enzyme-based qHTS assay with human liver microsomes (AID 1347399; calls by dose curve; also: nearly all actives have a fitted effect of over 60% in size). The settings on record: Potency: qHTS inhibition. The method in brief:
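Recombinant human AChE (50 mU/mL in the enzyme mix) and human liver microsomes (0.25 mg/mL final) were preincubated with compound and NADPH (0.25 mg/mL final) for 30 min at 37 C. Acetylthiocholine/DTNB was then added; thiocholine was read colorimetrically after 10 min at room temperature.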

Experiment [9] has as its target Cytochrome P450 2D6 (Homo sapiens) (UniProt P10635). As to the kind of experiment: Cytochrome P450 Family 2 Subfamily D Member 6 (CYP2D6) small molecule antagonists: luciferase reporter qHTS assay (AID 1671196). Also: nearly all actives have a fitted effect of over 50% in size. Also: potency is read from the fitted curve at half-maximal effect. The method in brief:
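CYP2D6 activity was followed as luminescence from its luciferin product after a 1 h NADPH-driven reaction at room temperature. Enzyme-substrate mix and compound were pre-incubated for 10 min, and the signal was read 20 min after adding detection reagent.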
(Reporter assays use an easily measured gene product as a stand-in for the process of interest.)

Experiment [10] deals with Cytochrome P450 2C19 (Homo sapiens) (UniProt P33261). As to the kind of experiment: Cytochrome P450 Family 2 Subfamily C Member 19 (CYP2C19) small molecule antagonists: luciferase reporter qHTS assay (AID 1671197). Also: nearly all actives have a fitted effect of over 65% in size. Also: potency is read from the fitted curve at half-maximal effect. Put shortly:
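P450-Glo CYP2C19 screening system; proluciferin substrate; DMSO compound stocks; 10 min RT preincubation; NADPH regeneration, 1 h at 37C; luciferin detection reagent, 20 min RT; luminescence as RLU.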

For experiment [11], the target named is Cytochrome P450 2C9 (Homo sapiens) (UniProt P11712). Nature of the experiment: Cytochrome P450 Family 2 Subfamily C Member 9 (CYP2C9) small molecule antagonists: luciferase reporter qHTS assay (AID 1671198). Also: nearly all actives have a fitted effect of over 50% in size. Also: potency is read from the fitted curve at half-maximal effect. The method in brief: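 Enzyme-substrate mix preincubated with compound 10 min at room temperature; reaction started with NADPH regeneration solution, 1 h 37C. Luminescent luciferin product read after 20 min detection reagent.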
Cytochrome P450 2C9 (Homo sapiens), sequence (P11712 whole entry, looked up): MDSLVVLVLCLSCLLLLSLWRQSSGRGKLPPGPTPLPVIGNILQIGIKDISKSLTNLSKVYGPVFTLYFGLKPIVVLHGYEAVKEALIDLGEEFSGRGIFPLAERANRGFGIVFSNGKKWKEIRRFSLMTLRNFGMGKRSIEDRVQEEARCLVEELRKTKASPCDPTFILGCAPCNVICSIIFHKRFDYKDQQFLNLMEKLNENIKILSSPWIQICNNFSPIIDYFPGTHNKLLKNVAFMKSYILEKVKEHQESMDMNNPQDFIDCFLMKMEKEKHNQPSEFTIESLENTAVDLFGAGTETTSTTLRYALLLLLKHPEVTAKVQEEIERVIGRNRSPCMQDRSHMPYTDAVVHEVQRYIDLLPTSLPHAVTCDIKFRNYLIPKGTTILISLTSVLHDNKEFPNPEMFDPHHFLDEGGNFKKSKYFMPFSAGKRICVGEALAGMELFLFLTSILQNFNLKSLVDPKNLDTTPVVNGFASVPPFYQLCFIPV

Experiment [12] has as its target Cytochrome P450 1A2 (Homo sapiens) (UniProt P05177). As to the kind of experiment: Cytochrome P450 Family 1 Subfamily A Member 2 (CYP1A2) small molecule antagonists: luciferase reporter qHTS assay (AID 1671199). Also: nearly all actives have a fitted effect of over 50% in size. Also: potency is read from the fitted curve at half-maximal effect. Put shortly:
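Luminescence from luciferin formed by CYP1A2 from a proluciferin substrate, read 20 min after detection reagent. Compound was pre-incubated 10 min with enzyme-substrate, and reaction started with NADPH regeneration solution for 1 h at room temperature; furafylline control.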

The target of experiment [13] is Voltage-gated inwardly rectifying potassium channel KCNH2 (Homo sapiens) (UniProt Q12809). As to the kind of experiment: Human Ether-a-go-go-Related Gene (hERG) channel small molecule antagonists: fluorescence cell-based qHTS assay (AID 1671200). Also: nearly all actives have a fitted effect of over 50% in size. Also: potency is read from the fitted curve at half-maximal effect. The method in brief:
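Measured: Tl+ flux via fluorescence (480/540 nm) in hERG-expressing U2OS cells after 1 h dye loading at room temperature.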
In general terms: Block of hERG is tested as a sign of cardiac risk.

Experiment [14] has as its target Cytochrome P450 3A4 (Homo sapiens) (UniProt P08684). As to the kind of experiment: Cytochrome P450 Family 3 Subfamily A Member 4 (CYP3A4) small molecule antagonists: luciferase reporter qHTS assay (AID 1671201). Also: nearly all actives have a fitted effect of over 50% in size. Also: potency is read from the fitted curve at half-maximal effect. The method in brief:
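Setup: enzyme-substrate mix, compound pin transfer, 10 min RT. Reaction: NADPH regeneration solution, 1 h RT. Readout: detection reagent stops turnover, luminescence measured after 20 min, expressed in relative luminescence units.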

Experiment [15] can be described thus: Caspase-3/7 induction in CHO-K1 cells by small molecules, qHTS cell viability counter screen (AID 1346979). Also: nearly all actives have a fitted effect of over 35% in size. Also: potency is read from the fitted curve at half-maximal effect. The method in brief: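 To flag cytotoxic compounds, treated CHO-K1 wild-type cells were given CellTiter-Fluor at 16hr and read fluorescently after 1hr at 37C; the caspase-3/7 luminescence was measured in these same wells.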
The target in experiment [16] is Nuclear receptor subfamily 1 group I member 2 (Rattus norvegicus) (UniProt Q9R1A7). As to the kind of experiment: Rat pregnane X receptor (rPXR) activation by small molecules, qHTS assay (AID 1346983). Also: nearly all actives have a fitted effect of over 20% in size. As to conditions: rPXR luciferase reporter cells, One-Glo luminescence, 24 h; max activation: stronger effect = higher value. The method in brief:
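Luminescent readout (One-Glo luciferase, 30 min room temperature) followed 24 hr compound treatment at 37 C of rPXR cells plated 2,000 per well and preincubated 5hr; qHTS format with compounds delivered in DMSO.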

Experiment [17] concerns the target Nuclear receptor subfamily 1 group I member 2 (Homo sapiens) (UniProt O75469). As to the kind of experiment: CYP3A4 induction through human pregnane X receptor (PXR) by small molecules, qHTS assay (AID 1346984). Also: nearly all actives have a fitted effect of over 40% in size. The method in brief: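 Read-out is luminescence after One-Glo addition, following a 3 hr, 37C incubation with Luciferin-IPA CYP3A4 substrate (3uM final). Before that, compounds were on DPX-2 cells (HepG2 co-transfected with PXR element plus CYP3A4-promoter luciferase) for 24 hr at 37C.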
% is scaled to controls: 0 for no effect and ±100 for the full control effect.

Cytochrome P450 1A2 (Homo sapiens), sequence (P05177 whole entry, looked up): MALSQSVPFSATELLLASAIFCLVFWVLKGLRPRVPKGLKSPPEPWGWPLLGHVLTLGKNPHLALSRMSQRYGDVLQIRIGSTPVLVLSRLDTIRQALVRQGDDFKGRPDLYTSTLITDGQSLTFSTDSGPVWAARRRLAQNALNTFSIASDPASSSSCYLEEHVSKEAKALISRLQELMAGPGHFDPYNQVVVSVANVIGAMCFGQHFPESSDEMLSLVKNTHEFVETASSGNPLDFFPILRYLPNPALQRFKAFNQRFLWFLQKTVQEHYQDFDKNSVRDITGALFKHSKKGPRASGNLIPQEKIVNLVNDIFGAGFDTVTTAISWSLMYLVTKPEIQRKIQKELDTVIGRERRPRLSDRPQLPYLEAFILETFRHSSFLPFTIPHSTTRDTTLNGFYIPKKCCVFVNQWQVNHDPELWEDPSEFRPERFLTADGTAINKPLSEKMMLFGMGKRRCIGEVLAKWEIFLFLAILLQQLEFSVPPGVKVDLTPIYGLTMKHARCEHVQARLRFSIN
Cytochrome P450 2C19 (Homo sapiens), sequence (P33261 whole entry, looked up): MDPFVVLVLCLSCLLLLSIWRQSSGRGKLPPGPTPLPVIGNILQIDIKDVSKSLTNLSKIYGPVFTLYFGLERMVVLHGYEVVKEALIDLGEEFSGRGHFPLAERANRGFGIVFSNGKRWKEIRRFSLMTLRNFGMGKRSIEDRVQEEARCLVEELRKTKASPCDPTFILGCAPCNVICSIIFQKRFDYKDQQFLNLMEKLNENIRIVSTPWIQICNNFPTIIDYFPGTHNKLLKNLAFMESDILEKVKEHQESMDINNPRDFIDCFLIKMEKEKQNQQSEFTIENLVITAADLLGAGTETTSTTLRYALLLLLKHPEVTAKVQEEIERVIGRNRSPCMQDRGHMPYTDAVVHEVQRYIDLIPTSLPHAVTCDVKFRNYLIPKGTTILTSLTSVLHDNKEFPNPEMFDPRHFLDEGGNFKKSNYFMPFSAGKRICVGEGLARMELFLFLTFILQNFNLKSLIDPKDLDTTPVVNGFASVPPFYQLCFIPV
Cytochrome P450 2D6 (Homo sapiens), sequence (P10635 whole entry, looked up): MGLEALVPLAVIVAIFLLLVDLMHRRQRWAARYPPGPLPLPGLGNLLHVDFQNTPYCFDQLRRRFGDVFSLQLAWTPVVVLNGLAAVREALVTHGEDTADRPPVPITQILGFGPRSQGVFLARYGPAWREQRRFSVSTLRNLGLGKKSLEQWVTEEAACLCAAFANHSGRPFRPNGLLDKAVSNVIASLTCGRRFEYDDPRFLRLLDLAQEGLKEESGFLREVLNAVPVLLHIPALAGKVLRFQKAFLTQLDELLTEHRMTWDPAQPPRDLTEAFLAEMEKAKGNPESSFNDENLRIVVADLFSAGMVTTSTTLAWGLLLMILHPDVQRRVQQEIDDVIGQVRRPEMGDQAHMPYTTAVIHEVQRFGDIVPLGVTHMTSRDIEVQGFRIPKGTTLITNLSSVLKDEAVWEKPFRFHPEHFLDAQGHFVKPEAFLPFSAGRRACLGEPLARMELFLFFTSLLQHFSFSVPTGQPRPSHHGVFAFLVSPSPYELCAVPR
Cytochrome P450 3A4 (Homo sapiens), sequence (P08684 whole entry, looked up): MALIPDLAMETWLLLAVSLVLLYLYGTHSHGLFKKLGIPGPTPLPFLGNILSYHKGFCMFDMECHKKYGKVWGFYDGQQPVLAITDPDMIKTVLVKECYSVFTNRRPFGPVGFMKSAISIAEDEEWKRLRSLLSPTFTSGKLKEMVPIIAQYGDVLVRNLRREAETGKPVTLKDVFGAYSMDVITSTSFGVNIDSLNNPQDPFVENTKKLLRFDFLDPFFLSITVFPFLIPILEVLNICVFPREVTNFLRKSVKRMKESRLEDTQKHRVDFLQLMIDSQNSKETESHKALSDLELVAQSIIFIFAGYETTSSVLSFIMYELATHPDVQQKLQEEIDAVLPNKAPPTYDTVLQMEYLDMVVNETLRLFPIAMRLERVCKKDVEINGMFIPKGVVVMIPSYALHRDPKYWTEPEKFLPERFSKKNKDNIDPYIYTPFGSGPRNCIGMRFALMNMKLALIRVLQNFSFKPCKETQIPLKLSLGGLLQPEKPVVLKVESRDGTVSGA
Voltage-gated inwardly rectifying potassium channel KCNH2 (Homo sapiens), sequence (Q12809 whole entry, looked up): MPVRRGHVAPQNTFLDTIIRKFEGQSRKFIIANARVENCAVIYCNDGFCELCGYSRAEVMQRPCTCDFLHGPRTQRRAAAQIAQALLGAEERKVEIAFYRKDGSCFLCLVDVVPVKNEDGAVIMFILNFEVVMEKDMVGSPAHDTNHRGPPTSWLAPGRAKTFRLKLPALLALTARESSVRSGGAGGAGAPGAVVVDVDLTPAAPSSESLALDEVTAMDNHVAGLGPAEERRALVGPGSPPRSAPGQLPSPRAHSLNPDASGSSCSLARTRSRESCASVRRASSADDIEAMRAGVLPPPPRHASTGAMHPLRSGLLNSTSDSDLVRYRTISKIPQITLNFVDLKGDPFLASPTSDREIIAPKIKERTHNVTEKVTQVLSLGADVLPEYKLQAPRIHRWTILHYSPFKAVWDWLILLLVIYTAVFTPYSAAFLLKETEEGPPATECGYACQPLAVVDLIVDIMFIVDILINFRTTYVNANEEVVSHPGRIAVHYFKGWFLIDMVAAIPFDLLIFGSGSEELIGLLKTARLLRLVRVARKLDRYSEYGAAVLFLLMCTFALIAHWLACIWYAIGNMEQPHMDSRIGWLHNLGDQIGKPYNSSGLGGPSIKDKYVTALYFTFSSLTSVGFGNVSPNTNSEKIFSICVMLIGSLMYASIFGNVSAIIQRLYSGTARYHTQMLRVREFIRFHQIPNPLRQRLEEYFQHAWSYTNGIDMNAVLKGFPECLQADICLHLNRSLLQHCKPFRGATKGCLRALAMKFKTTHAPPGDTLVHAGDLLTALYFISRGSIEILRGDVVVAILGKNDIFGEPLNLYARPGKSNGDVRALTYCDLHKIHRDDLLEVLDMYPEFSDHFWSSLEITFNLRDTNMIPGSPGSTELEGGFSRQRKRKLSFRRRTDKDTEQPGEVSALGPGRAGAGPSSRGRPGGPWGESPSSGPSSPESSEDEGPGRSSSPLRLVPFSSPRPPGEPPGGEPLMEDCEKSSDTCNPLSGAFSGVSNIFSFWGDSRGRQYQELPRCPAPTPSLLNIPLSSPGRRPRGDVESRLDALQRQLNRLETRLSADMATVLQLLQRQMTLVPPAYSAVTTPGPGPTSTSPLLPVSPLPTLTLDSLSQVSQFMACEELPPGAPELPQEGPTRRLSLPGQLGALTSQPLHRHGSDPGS

In the case of `NC(=O)C(Cl)Cl`, the Potency result in experiment [1], in experiment [2], in experiment [3], in experiment [4], in experiment [5] and in experiment [6] was “inactive” throughout. The Potency result in experiment [7], in experiment [8], in experiment [9], in experiment [10], in experiment [11] and in [12] was “inactive” throughout. The Potency result in experiment [13] and in [14] was “inactive” in each case.

Turning to `O=C1C[C@@H]2OCC=C3CN4CC[C@]56c7ccccc7N1[C@H]5[C@H]2[C@H]3C[C@H]46`, the Potency result in experiment [1] and in experiment [2] was “inactive” throughout.

For the compound `O=[N+]([O-])[O-].[Tl+]`, the Potency result in experiment [1], in experiment [2] and in experiment [13] was “inactive” in each case. Besides, the Potency in experiment [15] was 61.6 µM (active).

`CCc1cccc(C)c1N(C(=O)CCl)[C@@H](C)COC`: the Potency entry in experiment [1], in experiment [2], in experiment [3], in experiment [5], in experiment [6] and in [7] was “inactive” in each case. The Potency result in experiment [8], in [9] and in experiment [13] was “inactive” in each case. Besides, the Potency in experiment [4] was 7.7 µM (active); in experiment [10], 5.64 µM (active); in [11] it was 17.8 µM (active).

Turning to `COc1ccc(Cc2nccc3cc(OC)c(OC)cc23)cc1OC`, the Potency result in experiment [1], in [2], in experiment [17], in experiment [12] and in [13] was “inactive” in each case. Also, the figures for the Potency in experiment [15] and in [4] were 13.3 µM (active) and 16.8 µM (active), respectively. Besides, the max activation in [16] is -16.6%.

As for `COP(=O)(OC)Oc1ccc([N+](=O)[O-])cc1`, the Potency entry in experiment [1], in experiment [15], in experiment [2], in experiment [4], in experiment [11] and in experiment [12] was “inactive” in each case. Also, the Potency result in experiment [13] and in experiment [14] was “inactive” each time. Further, the figures for the Potency in experiment [9] and in experiment [10] were 25.2 µM (active) and 20 µM (active), respectively.

`CCCCN(CCCC)C(=S)[S-].CCCCN(CCCC)C(=S)[S-].[Ni+2]`: the Potency result in [1], in experiment [15], in experiment [2], in experiment [4], in experiment [5] and in [6] was “inactive” in each case. For the same compound, the Potency entry in experiment [7], in experiment [8], in experiment [9], in experiment [10], in experiment [11] and in experiment [12] was “inactive” in each case. Besides, the Potency entry in experiment [13] and in experiment [14] was “inactive” in each case.

Take `O=C1C2(Cl)C3(Cl)C4(Cl)C(Cl)(Cl)C5(Cl)C3(Cl)C1(Cl)C5(Cl)C24Cl` (stereo unspecified): the Potency in [1] was 30.1 µM (active) and 65.7 µM (active); in [15] it was 37.9 µM (active) and 46.5 µM (active); in [3], 60.1 µM (active); in experiment [4], 10.7 µM (active) and 10.4 µM (active); in experiment [10], 622 nM (active) and 961 nM (active); in experiment [11], 5.55 µM (active) and 6.06 µM (active). The Potency in experiment [13] is 12.1 µM (active) and 14.8 µM (active); in [14], 2.78 µM (active) and 3.41 µM (active). The Potency entry in experiment [5], in experiment [7], in experiment [8] and in [9] was “inactive” each time.

With `O=[N+]([O-])c1cc(C(F)(F)F)c(Cl)c([N+](=O)[O-])c1Nc1ncc(C(F)(F)F)cc1Cl`, the Potency result in [1], in experiment [5], in [7] and in experiment [8] was “inactive” each time. The Potency in experiment [15] was 5.45 µM (active); in [3], 54.5 µM (active); in experiment [4], 8.63 µM (active); in [10], 12.6 µM (active); in [11] it was 0.564 µM (active); in [12] it was 35.6 µM (active). Further, the Potency in experiment [14] was 20 µM (active).

As for `COC(=O)c1cc(Oc2ccc(Cl)cc2Cl)ccc1[N+](=O)[O-]`, the Potency entry in [1], in experiment [2], in experiment [3], in [5], in experiment [6] and in [7] was “inactive” each time. Moreover, the Potency result in experiment [8] and in experiment [14] was “inactive” throughout. In addition, the Potency was 54.5 µM (active) in experiment [4]; 22.4 µM (active) in experiment [9]; 2.52 µM (active) in experiment [10]; 7.1 µM (active) in experiment [11]; 15.9 µM (active) in experiment [12]; 17.4 µM (active) in experiment [13].
